Measurements reported in the supplement of paper PMC10849652.
Targets with a hit are over-represented here; the source holds about 8,800 in all. About 0.5% of all pairs of compound and target were hits.

Tests used:
Experiment in all cases: log2 fold change, soluble protein after heating vs DMSO (PISA); higher = thermal stabilisation; K562 lysate, 10 uM; active = over 0.2 and 3.5 SD of the protein, either way, in both replicates (recomputed)
ibrutinib = compound: C=CC(=O)N1CCC[C@@H](n2nc(-c3ccc(Oc4ccccc4)cc3)c3c(N)ncnc32)C1 [ibrutinib]
Outline: (§1)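 K562 pellets were dounce-homogenised in PBS pH 7.4 containing 1 mM MgCl2, and the crude extract, at 1 mg/mL protein, was exposed to 10 μM compound for 30 min. Aliquots were heated for 3 min across 48°C-58°C, pooled, brought to 0.5% NP-40 at 4°C and spun at 21,000xg for 90 min, with the supernatant taken as soluble protein. TMTpro 16plex LC-MS/MS with equalised channel sums quantified that protein. Values are log-two fold changes in thermal stability relative to solvent controls, taken from duplicates.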

[1] = compound: CC(=O)c1cnc2ccc(-c3cc(Cl)c(O)c(Cl)c3)nc2c1N[C@H]1CC[C@H](CN(C)C)CC1
Outline: as §1

ralimetinib = compound: CC(C)(C)Cn1c(N)nc2ccc(-c3[nH]c(C(C)(C)C)nc3-c3ccc(F)cc3)nc21 [ralimetinib]
Outline: as §1

[2] = compound: CC(C)(O)CC(=O)NCCn1ccc2ncnc(Nc3ccc(Oc4cccc(C(F)(F)F)c4)c(Cl)c3)c21
Outline: as §1

[3] = compound: CC(C)C1=C2N=C(C=C(N2N=C1)NCC3=CC=CC=C3)NCCCCCCN
Outline: as §1

[4] = compound: CC1=C(C(CC(=O)N1)C2=CC=C(C=C2)C(F)(F)F)C(=O)NC3=C(C=C4C(=C3)C=NN4)F
Outline: as §1

[5] = compound: CC1=C(C2=C(C=C1)C(=O)C3=CC=CC=C3N2CCCN)C
Outline: as §1

[6] = compound: CC1=C(C=C(C=C1)NC(=O)C2=CC(=CC=C2)C(C)(C)C#N)NC3=CC4=C(C=C3)N=CN(C4=O)C
Outline: as §1

[7] = compound: CC1=C(C=C(C=C1)NC(=O)C2=CC(=CC=C2)N(C)C)NC(=O)C3=CC=C(C=C3)O
Outline: as §1

[8] = compound: CC1=CC=C(C=C1)SC2=C3C=C(SC3=CN=C2)C(=O)N
Outline: as §1

vemurafenib = compound: CCCS(=O)(=O)Nc1ccc(F)c(C(=O)c2c[nH]c3ncc(-c4ccc(Cl)cc4)cc23)c1F [vemurafenib]
Outline: as §1

[9] = compound: CCCS(=O)(=O)Nc1ccc(F)c(C(=O)c2c[nH]c3ncc(Cl)cc23)c1F
Outline: as §1

barasertib = compound: CCN(CCCOc1ccc2c(Nc3cc(CC(=O)Nc4cccc(F)c4)[nH]n3)ncnc2c1)CCOP(=O)(O)O [barasertib]
Outline: as §1

[10] = compound: CC[C@@H]1C(=O)N(C)c2cnc(Nc3ccc(C(=O)NC4CCN(C)CC4)cc3OC)nc2N1C1CCCC1
Outline: as §1

volasertib = compound: CC[C@@H]1C(=O)N(C)c2cnc(Nc3ccc(C(=O)N[C@H]4CC[C@H](N5CCN(CC6CC6)CC5)CC4)cc3OC)nc2N1C(C)C [volasertib]
Outline: as §1

[11] = compound: CCn1c(C(=O)N(C2CC2)C2CC2)cc2c3c(ncn3C)c(Nc3cc(C)n(C)n3)nc21
Outline: as §1

[12] = compound: CCn1cc(-c2ccnc3[nH]c(-c4cccc(CN(C)C)c4)cc23)c(-c2ccc(NC(=O)N(C)C)cc2)n1
Outline: as §1

[13] = compound: CN1CCC(CNc2ccc3ncc(-c4cccc(OC(F)(F)F)c4)n3n2)CC1
Outline: as §1

saracatinib = compound: CN1CCN(CCOc2cc(OC3CCOCC3)c3c(Nc4c(Cl)ccc5c4OCO5)ncnc3c2)CC1 [saracatinib]
Outline: as §1

sotrastaurin = compound: CN1CCN(c2nc(C3=C(c4c[nH]c5ccccc45)C(=O)NC3=O)c3ccccc3n2)CC1 [sotrastaurin]
Outline: as §1

Measured: log2 fold change

RNF168 (UniProt Q8IYW5)
inactive: ibrutinib 0.155 | [1] 0.144 | ralimetinib 0.004 | [2] -0.041 | [3] -0.034 | [4] -0.071 | [5] 0.031 | [6] 0.026 | [7] -0.04 | [8] 0.011 | vemurafenib 0.152 | [9] 0.134 | barasertib 0.235 | [10] 0.128 | volasertib -0.062 | [11] 0.138 | [12] 0.015 | [13] 0.035 | saracatinib -0.007 | sotrastaurin -0.06

RIC1 (UniProt Q4ADV7)
inactive: ibrutinib -0.129 | [1] -0.052 | ralimetinib 0.046 | [2] -0.074 | [3] 0.038 | [4] -0.032 | [5] -0.065 | [6] 0.113 | [7] 0.027 | [8] -0.006 | vemurafenib -0.055 | [9] 0.021 | barasertib -0.013 | [10] 0.029 | volasertib 0.009 | [11] 0.017 | [12] -0.29 | [13] 0.004 | saracatinib -0.012 | sotrastaurin -0.008

SAMHD1 (UniProt Q9Y3Z3)
UniProt Q9Y3Z3, sequence (Q9Y3Z3 whole entry, looked up): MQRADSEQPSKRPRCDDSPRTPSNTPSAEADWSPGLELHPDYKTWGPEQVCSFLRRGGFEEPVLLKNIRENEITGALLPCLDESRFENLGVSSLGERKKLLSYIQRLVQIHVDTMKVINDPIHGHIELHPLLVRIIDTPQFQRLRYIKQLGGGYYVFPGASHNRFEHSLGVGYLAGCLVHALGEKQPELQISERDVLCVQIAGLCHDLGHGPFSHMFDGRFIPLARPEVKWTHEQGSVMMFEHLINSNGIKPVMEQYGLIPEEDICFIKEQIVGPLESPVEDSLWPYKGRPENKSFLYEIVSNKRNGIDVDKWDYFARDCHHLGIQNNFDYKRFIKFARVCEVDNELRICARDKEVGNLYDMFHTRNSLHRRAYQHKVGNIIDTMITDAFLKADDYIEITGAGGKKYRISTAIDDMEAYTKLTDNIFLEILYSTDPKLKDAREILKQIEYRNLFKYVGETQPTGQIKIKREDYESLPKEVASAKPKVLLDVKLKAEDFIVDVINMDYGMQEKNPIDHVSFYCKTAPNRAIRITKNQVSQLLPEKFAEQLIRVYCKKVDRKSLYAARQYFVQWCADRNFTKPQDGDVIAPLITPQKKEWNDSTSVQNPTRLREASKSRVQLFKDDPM
inactive: ibrutinib -0.009 | [1] -0.022 | ralimetinib 0.056 | [2] -0.004 | [3] -0.002 | [4] 0.003 | [5] -0.017 | [6] 0.006 | [7] 0.067 | [8] -0.003 | vemurafenib 0.034 | [9] 0.045 | barasertib 0.007 | [10] -0.032 | volasertib -0.037 | [11] 0.068 | [12] -0.096 | [13] 0.079 | saracatinib -0.052 | sotrastaurin 0.032

RCAN1 (UniProt P53805)
UniProt P53805, sequence (P53805 whole entry, looked up): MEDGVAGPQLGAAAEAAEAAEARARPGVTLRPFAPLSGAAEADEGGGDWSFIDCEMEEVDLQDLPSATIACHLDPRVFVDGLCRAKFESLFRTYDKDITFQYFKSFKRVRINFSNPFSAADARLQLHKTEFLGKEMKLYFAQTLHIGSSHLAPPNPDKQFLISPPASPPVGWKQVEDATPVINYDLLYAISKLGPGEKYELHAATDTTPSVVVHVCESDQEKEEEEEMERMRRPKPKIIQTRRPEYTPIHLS
inactive: ibrutinib -0.019 | [1] 0.003 | ralimetinib -0.004 | [2] 0.012 | [3] 0.002 | [4] 0.026 | [5] -0.027 | [6] 0.085 | [7] -0.02 | [8] 0.02 | vemurafenib 0.028 | [9] 0.061 | barasertib 0.034 | [10] -0.022 | volasertib -0.026 | [11] -0.06 | [12] -0.024 | [13] 0.041 | saracatinib 0.025 | sotrastaurin -0.056

SAR1B (UniProt Q9Y6B6)
inactive: ibrutinib 0.02 | [1] -0.094 | ralimetinib 0.045 | [2] -0.032 | [3] 0.093 | [4] 0.154 | [5] -0.018 | [6] 0.026 | [7] -0.065 | [8] 0.077 | vemurafenib 0.034 | [9] 0 | barasertib 0.165 | [10] 0.04 | volasertib -0.042 | [11] 0.017 | [12] -0.017 | [13] -0.09 | saracatinib 0.041 | sotrastaurin 0.047

RAB8B (UniProt Q92930)
inactive: ibrutinib -0.03 | [1] -0.018 | ralimetinib -0.035 | [2] -0.013 | [3] -0.003 | [4] 0.051 | [5] -0.001 | [6] 0.01 | [7] 0.099 | [8] -0.06 | vemurafenib -0.137 | [9] 0 | barasertib -0.036 | [10] 0.028 | volasertib -0.036 | [11] 0.007 | [12] 0.252 | [13] -0.142 | saracatinib 0.08 | sotrastaurin -0.024

RNF213, A0A0A0MTC1
inactive: ibrutinib 0.015 | [1] 0.006 | ralimetinib -0.001 | [2] -0.014 | [3] 0.007 | [4] 0.014 | [5] 0.008 | [6] 0.014 | [7] 0.042 | [8] 0.022 | vemurafenib 0.017 | [9] 0.025 | barasertib 0.076 | [10] -0.038 | volasertib -0.077 | [11] 0.027 | [12] -0.05 | [13] -0.053 | saracatinib 0.027 | sotrastaurin 0.043

RPTOR (UniProt Q8N122)
UniProt Q8N122, sequence (Q8N122 whole entry, looked up): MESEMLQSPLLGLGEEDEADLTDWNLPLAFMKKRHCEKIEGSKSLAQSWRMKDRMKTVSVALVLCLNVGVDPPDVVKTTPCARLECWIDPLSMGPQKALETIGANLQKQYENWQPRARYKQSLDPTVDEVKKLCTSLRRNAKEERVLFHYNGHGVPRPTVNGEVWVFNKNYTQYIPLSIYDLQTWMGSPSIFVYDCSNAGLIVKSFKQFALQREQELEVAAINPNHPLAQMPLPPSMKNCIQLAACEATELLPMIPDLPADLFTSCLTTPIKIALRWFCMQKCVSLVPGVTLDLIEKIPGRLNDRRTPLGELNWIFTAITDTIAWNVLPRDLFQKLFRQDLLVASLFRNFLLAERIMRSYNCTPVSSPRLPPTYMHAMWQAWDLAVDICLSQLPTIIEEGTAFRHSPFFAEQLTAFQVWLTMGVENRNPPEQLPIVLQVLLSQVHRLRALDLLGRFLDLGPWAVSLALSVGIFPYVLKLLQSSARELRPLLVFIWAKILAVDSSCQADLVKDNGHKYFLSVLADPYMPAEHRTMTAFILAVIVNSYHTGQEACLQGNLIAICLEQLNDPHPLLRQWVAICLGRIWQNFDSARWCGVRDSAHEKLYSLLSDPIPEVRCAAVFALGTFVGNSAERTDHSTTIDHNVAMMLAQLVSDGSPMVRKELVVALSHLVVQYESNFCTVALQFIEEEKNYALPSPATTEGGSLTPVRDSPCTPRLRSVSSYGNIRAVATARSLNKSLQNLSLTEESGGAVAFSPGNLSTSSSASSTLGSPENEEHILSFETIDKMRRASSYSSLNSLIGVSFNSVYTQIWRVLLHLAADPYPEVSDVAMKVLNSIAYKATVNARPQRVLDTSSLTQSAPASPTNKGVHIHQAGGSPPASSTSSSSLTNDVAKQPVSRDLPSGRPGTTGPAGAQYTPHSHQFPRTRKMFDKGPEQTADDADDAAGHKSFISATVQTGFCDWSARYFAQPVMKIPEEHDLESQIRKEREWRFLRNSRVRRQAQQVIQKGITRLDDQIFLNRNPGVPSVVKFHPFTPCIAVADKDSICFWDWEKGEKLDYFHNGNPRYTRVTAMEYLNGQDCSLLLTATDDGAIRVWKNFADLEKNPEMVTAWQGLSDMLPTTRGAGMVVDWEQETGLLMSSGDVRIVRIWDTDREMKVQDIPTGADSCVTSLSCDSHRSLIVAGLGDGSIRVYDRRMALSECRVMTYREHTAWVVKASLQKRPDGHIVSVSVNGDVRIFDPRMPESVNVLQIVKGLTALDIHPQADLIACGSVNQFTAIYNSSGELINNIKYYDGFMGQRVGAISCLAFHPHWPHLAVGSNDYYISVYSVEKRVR
inactive: ibrutinib -0.042 | [1] 0.008 | ralimetinib -0.001 | [2] -0.045 | [3] -0.012 | [4] 0.005 | [5] -0.039 | [6] 0.005 | [7] 0.038 | [8] 0.01 | vemurafenib -0.028 | [9] 0.022 | barasertib 0.052 | [10] -0.024 | volasertib -0.046 | [11] 0.038 | [12] 0.018 | [13] -0.039 | saracatinib 0 | sotrastaurin 0.046

RANBP6 (UniProt O60518)
inactive: ibrutinib -0.034 | [1] -0.05 | ralimetinib 0.025 | [2] -0.066 | [3] -0.034 | [4] -0.005 | [5] -0.017 | [6] -0.009 | [7] 0.026 | [8] 0.009 | vemurafenib 0.008 | [9] 0.025 | barasertib 0.013 | [10] -0.016 | volasertib 0.013 | [11] 0.068 | [12] -0.045 | [13] 0.06 | saracatinib -0.038 | sotrastaurin 0.002

RAI14 isoform 2 (UniProt Q9P0K7)
inactive: ibrutinib -0.019 | [1] -0.007 | ralimetinib -0.011 | [2] -0.01 | [3] -0.004 | [4] 0.017 | [5] -0.024 | [6] 0.01 | [7] 0.024 | [8] 0.001 | vemurafenib 0.001 | [9] 0.066 | barasertib 0.061 | [10] -0.019 | volasertib 0.005 | [11] 0 | [12] 0.045 | [13] -0.011 | saracatinib 0.031 | sotrastaurin 0.026

RMC1 (UniProt Q96DM3)
UniProt Q96DM3, sequence (Q96DM3 whole entry, looked up): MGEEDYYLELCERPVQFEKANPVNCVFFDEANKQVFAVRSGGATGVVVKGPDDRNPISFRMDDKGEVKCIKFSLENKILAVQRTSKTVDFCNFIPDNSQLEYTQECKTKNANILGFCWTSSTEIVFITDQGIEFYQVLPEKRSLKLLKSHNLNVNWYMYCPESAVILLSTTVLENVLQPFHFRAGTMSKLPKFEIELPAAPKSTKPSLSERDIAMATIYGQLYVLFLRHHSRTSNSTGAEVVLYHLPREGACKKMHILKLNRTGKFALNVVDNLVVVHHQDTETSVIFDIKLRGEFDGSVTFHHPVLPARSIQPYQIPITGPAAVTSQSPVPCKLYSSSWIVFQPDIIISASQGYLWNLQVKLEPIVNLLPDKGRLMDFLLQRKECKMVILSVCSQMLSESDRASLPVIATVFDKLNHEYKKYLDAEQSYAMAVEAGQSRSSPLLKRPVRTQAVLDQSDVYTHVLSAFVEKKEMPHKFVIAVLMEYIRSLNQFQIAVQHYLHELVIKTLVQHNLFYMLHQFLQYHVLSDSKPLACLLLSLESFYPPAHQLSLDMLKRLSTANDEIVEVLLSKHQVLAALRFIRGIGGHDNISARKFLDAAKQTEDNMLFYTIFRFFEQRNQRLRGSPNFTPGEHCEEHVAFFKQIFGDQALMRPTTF
inactive: ibrutinib -0.004 | [1] 0.018 | ralimetinib 0.03 | [2] -0.024 | [3] -0.001 | [4] -0.017 | [5] -0.018 | [6] 0.009 | [7] 0.005 | [8] 0.027 | vemurafenib 0.009 | [9] 0.029 | barasertib 0.003 | [10] 0.028 | volasertib -0.044 | [11] -0.02 | [12] 0 | [13] 0.024 | saracatinib 0.018 | sotrastaurin -0.015

RANBP2 (UniProt P49792)
inactive: ibrutinib 0.001 | [1] -0.01 | ralimetinib 0.018 | [2] -0.009 | [3] -0.01 | [4] 0.011 | [5] 0.007 | [6] 0 | [7] 0.018 | [8] -0.001 | vemurafenib -0.031 | [9] 0.015 | barasertib 0.043 | [10] -0.022 | volasertib -0.048 | [11] 0.026 | [12] -0.019 | [13] -0.031 | saracatinib 0.018 | sotrastaurin 0.015

RFC3 (UniProt P40938)
inactive: ibrutinib 0.024 | [1] 0.131 | ralimetinib 0.03 | [2] -0.012 | [3] -0.04 | [4] 0.004 | [5] -0.034 | [6] 0.002 | [7] 0.042 | [8] -0.008 | vemurafenib 0.021 | [9] 0.025 | barasertib 0.046 | [10] -0.033 | volasertib -0.065 | [11] 0.013 | [12] 0.133 | [13] 0.001 | saracatinib 0.001 | sotrastaurin 0.039

RPN2 (UniProt P04844)
UniProt P04844, sequence (P04844 whole entry, looked up): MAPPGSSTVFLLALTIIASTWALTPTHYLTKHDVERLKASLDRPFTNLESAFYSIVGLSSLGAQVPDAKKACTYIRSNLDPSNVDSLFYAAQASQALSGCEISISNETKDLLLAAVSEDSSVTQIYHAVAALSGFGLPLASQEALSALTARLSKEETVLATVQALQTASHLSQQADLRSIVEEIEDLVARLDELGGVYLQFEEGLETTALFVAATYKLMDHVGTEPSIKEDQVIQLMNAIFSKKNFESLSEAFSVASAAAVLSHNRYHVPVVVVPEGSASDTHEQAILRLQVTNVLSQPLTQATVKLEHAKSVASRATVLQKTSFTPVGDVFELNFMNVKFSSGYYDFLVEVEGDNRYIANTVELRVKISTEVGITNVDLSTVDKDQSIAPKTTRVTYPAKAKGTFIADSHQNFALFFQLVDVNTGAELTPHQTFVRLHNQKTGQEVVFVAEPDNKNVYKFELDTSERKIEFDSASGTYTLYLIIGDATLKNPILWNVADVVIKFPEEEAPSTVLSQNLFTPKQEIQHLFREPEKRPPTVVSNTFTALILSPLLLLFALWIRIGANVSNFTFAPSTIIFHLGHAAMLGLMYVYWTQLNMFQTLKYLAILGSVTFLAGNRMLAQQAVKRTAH
inactive: ibrutinib -0.008 | [1] 0.014 | ralimetinib -0.004 | [2] -0.035 | [3] -0.021 | [4] 0.008 | [5] 0.021 | [6] -0.011 | [7] -0.015 | [8] -0.017 | vemurafenib 0.009 | [9] 0.008 | barasertib 0.019 | [10] 0 | volasertib 0.003 | [11] -0.003 | [12] -0.084 | [13] 0.033 | saracatinib 0.008 | sotrastaurin 0.008

RFC5 (UniProt P40937)
inactive: ibrutinib -0.038 | [1] -0.001 | ralimetinib 0.046 | [2] 0.02 | [3] 0.012 | [4] -0.002 | [5] -0.009 | [6] 0.014 | [7] 0.025 | [8] 0.018 | vemurafenib 0.034 | [9] -0.003 | barasertib -0.017 | [10] -0.039 | volasertib -0.079 | [11] 0.022 | [12] 0.137 | [13] 0.005 | saracatinib 0.008 | sotrastaurin 0.043

RALGAPB (UniProt Q86X10)
UniProt Q86X10, sequence (Q86X10 whole entry, looked up): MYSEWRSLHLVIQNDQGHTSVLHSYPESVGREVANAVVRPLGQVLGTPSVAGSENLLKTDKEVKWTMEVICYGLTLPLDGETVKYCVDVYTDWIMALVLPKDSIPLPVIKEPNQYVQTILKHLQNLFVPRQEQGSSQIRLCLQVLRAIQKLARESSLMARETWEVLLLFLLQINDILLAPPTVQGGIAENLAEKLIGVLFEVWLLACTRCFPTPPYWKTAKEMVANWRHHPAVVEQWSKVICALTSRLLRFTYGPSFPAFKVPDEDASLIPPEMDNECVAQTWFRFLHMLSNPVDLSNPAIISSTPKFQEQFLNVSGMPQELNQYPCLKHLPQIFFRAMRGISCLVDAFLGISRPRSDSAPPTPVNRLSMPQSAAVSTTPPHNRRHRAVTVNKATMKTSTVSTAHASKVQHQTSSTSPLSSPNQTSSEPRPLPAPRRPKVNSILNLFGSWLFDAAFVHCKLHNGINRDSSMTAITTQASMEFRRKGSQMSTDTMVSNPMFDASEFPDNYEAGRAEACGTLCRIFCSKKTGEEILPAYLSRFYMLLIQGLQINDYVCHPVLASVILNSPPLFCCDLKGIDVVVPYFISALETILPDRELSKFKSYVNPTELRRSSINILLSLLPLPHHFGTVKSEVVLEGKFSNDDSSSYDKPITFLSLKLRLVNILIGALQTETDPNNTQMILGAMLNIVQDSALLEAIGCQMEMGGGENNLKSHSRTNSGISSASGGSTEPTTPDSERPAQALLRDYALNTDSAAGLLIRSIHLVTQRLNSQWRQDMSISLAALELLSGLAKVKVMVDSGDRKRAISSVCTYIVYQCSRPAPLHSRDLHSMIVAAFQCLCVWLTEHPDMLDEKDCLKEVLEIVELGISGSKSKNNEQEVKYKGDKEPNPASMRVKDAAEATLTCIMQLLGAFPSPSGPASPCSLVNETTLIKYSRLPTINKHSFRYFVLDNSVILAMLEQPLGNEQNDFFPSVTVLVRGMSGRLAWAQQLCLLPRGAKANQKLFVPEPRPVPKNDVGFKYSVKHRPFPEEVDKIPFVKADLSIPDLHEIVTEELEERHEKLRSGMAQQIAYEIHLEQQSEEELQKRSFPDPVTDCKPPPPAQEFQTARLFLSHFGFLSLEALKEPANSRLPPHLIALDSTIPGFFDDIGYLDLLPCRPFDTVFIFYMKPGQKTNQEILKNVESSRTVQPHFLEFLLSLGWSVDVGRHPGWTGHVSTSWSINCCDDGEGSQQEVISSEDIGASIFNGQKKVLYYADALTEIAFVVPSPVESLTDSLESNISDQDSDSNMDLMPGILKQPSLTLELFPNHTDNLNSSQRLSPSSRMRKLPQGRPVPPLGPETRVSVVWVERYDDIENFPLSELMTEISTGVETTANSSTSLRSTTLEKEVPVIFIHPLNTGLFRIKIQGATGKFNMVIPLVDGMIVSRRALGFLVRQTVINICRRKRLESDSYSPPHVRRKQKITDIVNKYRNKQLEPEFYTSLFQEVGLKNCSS
inactive: ibrutinib 0.066 | [1] -0.002 | ralimetinib 0.033 | [2] -0.038 | [3] 0.003 | [4] -0.048 | [5] 0.029 | [6] 0.065 | [7] 0.032 | [8] 0.01 | vemurafenib 0.044 | [9] 0.016 | barasertib 0.103 | [10] -0.008 | volasertib -0.023 | [11] -0.013 | [12] -0.09 | [13] 0.07 | saracatinib 0.017 | sotrastaurin 0.032
